# From the supplement of paper PMC10981050
# Several values for one entry are separate records, joined by “and”; a condition that tells them apart may be missing. Equal entries are not always repeated. Structures can show the parent of a compound that is named as a salt.
# How the values were obtained:
# Assay in all cases: cell viability relative to vehicle control; higher = less cytotoxic
# Conditions in all cases: 10 µM
# [1] = test system: K562
# Outline: (§1)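 Mutant clones made by CRISPR editing and their isogenic wild-type counterparts, from four leukaemia lines, were exposed to a single 10 µM dose of each library compound for 48 h. The supernatant was then removed and CellTiter-Glo luminescence was read. Viability was reported as percent of the on-plate vehicle control.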
# [2] = test system: MARIMO
# Outline: as §1
# [3] = test system: MOLM14
# Outline: as §1
# [4] = test system: OCI-AML2
# Outline: as §1
Compound,cell viability ([1]; SRSF2 genotype: SRSF2 P95H/wt),cell viability ([1]; SRSF2 genotype: SRSF2 wt/wt),cell viability ([2]; SRSF2 genotype: SRSF2 P95H/wt),cell viability ([2]; SRSF2 genotype: SRSF2 wt/wt),cell viability ([3]; SRSF2 genotype: SRSF2 P95H/wt),cell viability ([3]; SRSF2 genotype: SRSF2 wt/wt),cell viability ([4]; SRSF2 genotype: P95H/wt),cell viability ([4]; SRSF2 genotype: wt/wt)
Cc1ccc(S(=O)(=O)NC(=O)NN2CC3CCCC3C2)cc1 (stereo not drawn) [Gliclazide (Diamicron)],95.8% and 105%,109%,106%,111%,103%,106%,113%,101%
CC(C)(C)c1cc(O)ccc1O,99.8% and 100%,93.8%,21.6%,0.51%,48%,54.4%,37.9%,29.7%
C/C=C(/C)C(=O)OC(=O)/C(C)=C\C [Angelic anhydride],98.7% and 106%,113%,101%,101%,103%,107%,102%,100%
CCCCC(CC)COC(=O)C(C#N)=C(c1ccccc1)c1ccccc1 (stereo not drawn) [Octocrylene],94.2% and 88.6%,97.5%,95.1%,107%,95.1%,98.5%,98.4%,99.9%
NC(=O)N1c2ccccc2CC(=O)c2ccccc21 [Oxcarbazepine],89% and 97.3%,94.8%,85.3%,99.1%,73.4%,92.3%,86%,86.9%
NC[C@@](O)(c1ccc(Cl)cc1)c1ccc(-c2cn[nH]c2)cc1,34.7% and 19.4%,13%,52.9%,56.4%,29.3%,25.6%,13.8%,17.4%
COc1ccc2cc3[n+](cc2c1OC)CCc1cc2c(cc1-3)OCO2 [Berberine],65.6% and 74.1%,72.6%,67.3%,62.1%,75.4%,81.8%,52%,53.8%
N=C(N)NC(=O)c1nc(Cl)c(N)nc1N [Amiloride HCl],88.4% and 98.5%,92.9%,99.3%,96.2%,72.8%,86.7%,85.8%,84.7%
COc1cc(Nc2ncc3c(n2)-c2ccc(Cl)cc2C(c2c(F)cccc2OC)=NC3)ccc1C(=O)O [MLN8237 (Alisertib)],46.2% and 63.8%,60%,87.3%,108%,30.6%,17.7%,43.5%,44.5%
CCOCc1nc2c(N)nc3ccccc3c2n1CC(C)(C)O [Resiquimod],94.5% and 96%,92.3%,86%,87.6%,97.1%,96.1%,95.8%,98.8%
CC1OC(OC2C(CO)OC(OCC3OC(OC(=O)C45CCC(C)(C)CC4C4=CCC6C7(C)CCC(OC8OCC(O)C(O)C8OC8OC(C)C(O)C(O)C8O)C(C)(CO)C7CCC6(C)C4(C)CC5)C(O)C(O)C3O)C(O)C2O)C(O)C(O)C1O (stereo not drawn) [Hederacoside C],101% and 93%,95.3%,96.9%,101%,97.3%,98%,93.5%,106%
